# Molecular target: NLRP2
# Assay: pooled miR-30 sensor sort-seq; sequence = guide strand
# Conditions: shRNA
# Note: reference of the scale not given here.
row,Sequence,sensor-assay potency score (higher = more potent)
1,TATTTCTTTGAACTGAGCCATC,-1.26
2,TTTTTGAACACCACTCTCTGGA,0.671
3,TTTTTCTTCTATTTCTTCCAGC,-0.106
4,TTACAGTCTTGTGACCTCGAAG,-1.08
5,TATACCTGCACCTATTGTCTTT,-0.461
6,TTTCTGTAAACGCTTGTGCTTC,-0.408
7,TTCAATATATACCTGCACCTAT,-0.184
8,TACAACTTATGTCGCATCGCAG,-0.571
9,TTCTGTTTTGAAGCGCTCCAGC,-0.763
10,AAGTCATCTATTTTCAACCTGA,0.0295
11,TTTCTCAGTATCAATAATCAGT,-0.723
12,TTCGTCTTCAATATATACCTGC,0.466

# Molecular target: NLRP3
# Assay: as above
# Conditions: shRNA
row,Sequence,sensor-assay potency score (higher = more potent)
1,TTGAAGTCGATCATTAGCGTGG,0.548
2,TTTTGGAACAGGTTCATCCTCA,-0.144
3,TCAAACAGCAACTCCATCTTAA,-0.477
4,TAGATCCACATGGTCTGCCTTC,-0.905
5,TTGTCTAATTCCAACACCTGAA,-0.802
6,AAGCTGTAGAACTTCTCGCAGT,-0.94
7,TTGGCTTTCACTTCAATCCATT,-0.825
8,TTCTCTGTCTGACCCCTCGGGA,-1.19
9,TTACAAATAGAGATTCTCGAAA,-0.224

# From the OligoGym collection
